The source of these data is PubChem BioAssay.

Experiment [1] in a line: rapamycin-like changes in RPL19A-GFP expression – cell-based, S. cerevisiae, multiplex flow cytometry, primary screen (AID 1862; in the data active = percent of DMSO control GFP below about 86%;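 note: lower values mimic rapamycin by blocking the RPL19A rise seen in DMSO cells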). The following applies: S. cerevisiae RPL19A-GFP strain, flow cytometry fluorescence, 3 h; at 10 µM; stronger effect = lower value. Background: In flow cytometry, cells or beads pass a laser one at a time.
Experiment [2] in a line: TOR pathway GLN3 branch reporter MEP2-GFP changes – S. cerevisiae, multiplex flow cytometry, primary screen (AID 1867;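 active = GFP response, as percent of the DMSO control, above the screen-wide mean plus 3 SD, about 139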;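 note: median GFP channel fluorescence of barcode-gated MEP2-GFP cells measured by flow cytometry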). To be noted: S. cerevisiae MEP2-GFP strain, 3 h, at 10 µM, stronger effect = higher value, 100% means same as DMSO wells.
Experiment [3] can be described thus: TOR pathway RTG branch CIT2 reporter changes – S. cerevisiae, GFP fusion, multiplex flow cytometry, primary screen (AID 1870;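 active = percent response above a set limit, the screen-wide mean plus 3 SD, cut at about 130% in these data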;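 note: barcoded CIT2-GFP strain pooled with four other GFP strains with rapamycin as positive control; median GFP fluorescence per well over plate mean of DMSO wells so 100% = DMSO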). The following applies: S. cerevisiae CIT2-GFP expression, 3 h, at 10 µM, stronger effect = higher value.
Experiment [4] is described as follows: TOR pathway LAP4-GFP level changes – S. cerevisiae, multiplex flow cytometry, primary screen (AID 1873;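 active = GFP signal, as percent of the solvent control, above the screen mean plus 3 SD, about 149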). To be noted: S. cerevisiae LAP4-GFP expression, 3 h, at 10 µM, stronger effect = higher value.
Experiment [5] is described as follows: yeast AGP1-GFP level changes, GLN3 branch – cell-based, multiplex flow cytometry, S. cerevisiae, primary screen (AID 1887;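 active = GFP signal above the screen-wide mean plus 3 SD, that is over about 124.5% of the solvent control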;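 note: AGP1-GFP fusion strain of S. cerevisiae within a five-strain barcoded multiplex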). The following applies: 3 h, at 10 µM, stronger effect = higher value.
Experiment [6] can be described thus: reduced mouse 2C T cell binding to pMHC/ICAM-1 vesicles – MLPCN validation set, flow cytometry, LFA-1/ICAM-1 modulator project, pilot screen (AID 2523).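 For vesicle binding response: mean PE anti-B7-1 fluorescence of CD8+ cells relative to row control; 100% = QL9-loaded vesicles with DMSO vehicle in the same plate row.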 To be noted: 2C mouse CD8+ T cells, at 7 µM, stronger effect = lower value; double positive events: measured here: CD8+/vesicle+ event percentage.
Experiment [7] addresses Integrin beta-1 (Homo sapiens) + Integrin alpha-4 (Homo sapiens) (UniProt P13612+P05556). The experiment is described as follows: alpha4beta1 integrin LIBS antibody binding reduction – U937 cells, HUTS-21 mAb, flow cytometry, validation set, VLA-4 allosteric modulator project, pilot screen (AID 2674;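 active = inhibition above 50%, about 3 SD of the validation set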;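 note: antibody binding induced by the VLA-4 ligand LDV present at three times its Kd; 0% = LDV ligand with antibody and no compound and 100% = antibody without LDV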). The following applies: HUTS-21 LIBS mAb binding, at 6.7 µM, stronger effect = higher value, binding induced by LDV ligand.

Experiment [8] is described as follows: calorie-restriction mimetic ROS inhibitors, yeast – validation compound set, pilot screen (AID 2706;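 active = superoxide response below 65% of plate, a cut near 3 SD across the whole screen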;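 note: yeast exposed to compound for one week at 30 degrees C before staining; 100% = mean of all compound wells on the same plate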). To be noted: S. cerevisiae aging, superoxide DHE fluorescence; at 10 µM; stronger effect = lower value.
Experiment [9] deals with Beta-adrenergic receptor kinase 1 (Homo sapiens) (UniProt P25098). Nature of the experiment: GRK2 binders displacing RNA aptamer, biochemical, validation, human GRK2, bead flow cytometry (AID 488806;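 active = aptamer binding inhibition above 30%, about 3 SD of noise from non-fluorescent compounds; inactive = inhibition at or below 30%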). The following applies: bead-bound GRK2, FAM-aptamer displacement, at 10 µM, stronger effect = higher value.
Sequence of Beta-adrenergic receptor kinase 1 (Homo sapiens) (P25098 whole entry, looked up): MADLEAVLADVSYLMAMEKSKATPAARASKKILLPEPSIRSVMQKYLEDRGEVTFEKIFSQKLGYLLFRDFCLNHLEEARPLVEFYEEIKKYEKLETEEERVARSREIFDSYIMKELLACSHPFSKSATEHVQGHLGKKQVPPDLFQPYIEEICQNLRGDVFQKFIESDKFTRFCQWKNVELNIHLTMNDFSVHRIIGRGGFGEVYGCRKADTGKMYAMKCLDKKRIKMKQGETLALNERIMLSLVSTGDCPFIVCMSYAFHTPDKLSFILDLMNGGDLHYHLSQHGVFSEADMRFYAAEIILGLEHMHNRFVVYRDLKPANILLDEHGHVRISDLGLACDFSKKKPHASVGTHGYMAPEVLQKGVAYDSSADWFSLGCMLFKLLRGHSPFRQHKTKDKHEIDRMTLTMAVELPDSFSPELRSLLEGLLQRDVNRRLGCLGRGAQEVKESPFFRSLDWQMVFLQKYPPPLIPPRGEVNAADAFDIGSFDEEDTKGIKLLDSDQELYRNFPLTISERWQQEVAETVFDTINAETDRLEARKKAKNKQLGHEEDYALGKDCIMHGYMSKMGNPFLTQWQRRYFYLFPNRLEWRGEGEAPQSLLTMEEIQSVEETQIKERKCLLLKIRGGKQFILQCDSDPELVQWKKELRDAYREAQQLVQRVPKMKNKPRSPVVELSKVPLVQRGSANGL
Experiment [10] concerns the target Beta-2 adrenergic receptor (Homo sapiens) (UniProt P07550). Nature of the experiment: agonist-induced loss of surface beta2AR – cell-based, FAP fluorogen, flow cytometry, validation set, pilot screen (AID 504459;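 active = percent response above 42, roughly 3 SD of non-fluorescent test compounds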;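 note: agonist-driven loss of surface beta2AR via internalization measured by FAP dye flow cytometry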). To be noted: Am2.2-beta2AR cells, at 10 µM, stronger effect = higher value.
The target in experiment [11] is AP-2 complex subunit beta (Homo sapiens) (UniProt P63010). Nature of the experiment: beta-arrestin/AP2 interaction blockers – biochemical, validation set, GST-AP2 beads, flow cytometry, pilot screen (AID 504541;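 active = inhibition above 54%, about 3 SD of non-fluorescent compounds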;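 note: AP2 carries R879A mutation and is captured from E. coli lysate; bead-bound FITC arrestin peptide fluorescence measuring arrestin peptide binding to AP2; 0% = DMSO wells and 100% = excess unlabeled arrestin peptide control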). The following applies: FITC arrestin peptide, at 10 µM, stronger effect = higher value, AP2 beta2 appendage fragment, R879A mutant.
Sequence of AP-2 complex subunit beta (Homo sapiens) (P63010 whole entry, looked up, the tested form may be a part, one chain of several): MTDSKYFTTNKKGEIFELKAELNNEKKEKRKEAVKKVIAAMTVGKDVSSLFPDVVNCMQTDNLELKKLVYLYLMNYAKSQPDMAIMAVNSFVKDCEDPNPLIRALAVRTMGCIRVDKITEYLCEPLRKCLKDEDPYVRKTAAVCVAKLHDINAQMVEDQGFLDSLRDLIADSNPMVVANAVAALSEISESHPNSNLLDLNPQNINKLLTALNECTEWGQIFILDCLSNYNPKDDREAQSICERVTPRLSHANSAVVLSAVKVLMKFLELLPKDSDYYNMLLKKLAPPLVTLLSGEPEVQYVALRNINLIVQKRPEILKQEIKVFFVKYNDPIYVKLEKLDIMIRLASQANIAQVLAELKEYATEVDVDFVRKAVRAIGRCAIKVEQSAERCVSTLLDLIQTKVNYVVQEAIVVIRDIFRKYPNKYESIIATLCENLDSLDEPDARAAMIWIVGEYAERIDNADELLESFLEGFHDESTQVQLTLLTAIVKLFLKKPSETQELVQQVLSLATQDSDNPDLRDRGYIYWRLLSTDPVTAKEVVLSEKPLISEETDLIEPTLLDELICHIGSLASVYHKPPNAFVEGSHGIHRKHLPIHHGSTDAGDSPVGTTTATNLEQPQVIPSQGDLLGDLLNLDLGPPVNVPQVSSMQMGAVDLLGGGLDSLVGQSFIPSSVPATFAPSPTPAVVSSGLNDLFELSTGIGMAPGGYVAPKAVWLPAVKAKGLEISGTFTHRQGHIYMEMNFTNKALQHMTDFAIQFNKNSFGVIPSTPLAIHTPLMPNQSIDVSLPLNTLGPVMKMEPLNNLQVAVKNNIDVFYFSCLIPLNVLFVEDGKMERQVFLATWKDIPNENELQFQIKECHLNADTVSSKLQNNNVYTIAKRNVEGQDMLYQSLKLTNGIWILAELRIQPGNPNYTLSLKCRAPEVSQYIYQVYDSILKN
Experiment [12] can be described thus: cytosolic pH regulators acting via V-ATPase – S. cerevisiae, pHLuorin, HTS validation (AID 504600; in the data active = response above about 15%;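 note: plate controls were DMSO for no effect and reference compound for full effect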). To be noted: V-ATPase proton transport, at 10 µM, stronger effect = higher value.
The subject of experiment [13] is anti-desmoglein-3 scFv antibody binding to human DSG3. The experiment is described as follows: blockers of pathogenic pemphigus antibody–desmoglein-3 binding – biochemical, validation compound set, bead-based, flow cytometry, pilot screen (AID 588368;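 active = binding below the plate cutoff, the plate median minus 3 SD, with a reading above zero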;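 note: signal is the median channel fluorescence of bead-bound GFP antibody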). To be noted: Protein G beads, DSG3-Fc, scFv-GFP binding, at 10 µM, stronger effect = lower value.
The nature of experiment [14]: Nile Red efflux blockade in pump-expressing yeast – validation compound set, multiplex, phenotypic, pilot screen (AID 588506;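 active = efflux inhibition above 0.42, the validation set average plus 4 SD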;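 note: Nile Red retained in cells so higher fluorescence means more efflux inhibition; 0 = negative control wells and 1 = enniatin B 25 µM full block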). To be noted: S. cerevisiae pump-expressing triplex, Nile Red efflux flow cytometry; at 10 µM; stronger effect = higher value; the pumps come from Candida albicans.
In experiment [15] the target is ATP-binding cassette sub-family B member 6 (Homo sapiens) (UniProt Q9NP58). The experiment is described as follows: blockers of ABCB6-driven porphyrin uptake – K562-ABCB6 cells, flow cytometry, validation set, pilot screen (AID 588550;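 active = inhibition above the screen-wide mean plus 3 SD, about 51%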;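 note: 0% = DMSO wells and 100% = benzethonium chloride 70 µM positive control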). To be noted: K562-ABCB6 porphyrin accumulation, 1 h, at 10 µM, stronger effect = higher value.
Sequence of ATP-binding cassette sub-family B member 6 (Homo sapiens) (Q9NP58 whole entry, looked up): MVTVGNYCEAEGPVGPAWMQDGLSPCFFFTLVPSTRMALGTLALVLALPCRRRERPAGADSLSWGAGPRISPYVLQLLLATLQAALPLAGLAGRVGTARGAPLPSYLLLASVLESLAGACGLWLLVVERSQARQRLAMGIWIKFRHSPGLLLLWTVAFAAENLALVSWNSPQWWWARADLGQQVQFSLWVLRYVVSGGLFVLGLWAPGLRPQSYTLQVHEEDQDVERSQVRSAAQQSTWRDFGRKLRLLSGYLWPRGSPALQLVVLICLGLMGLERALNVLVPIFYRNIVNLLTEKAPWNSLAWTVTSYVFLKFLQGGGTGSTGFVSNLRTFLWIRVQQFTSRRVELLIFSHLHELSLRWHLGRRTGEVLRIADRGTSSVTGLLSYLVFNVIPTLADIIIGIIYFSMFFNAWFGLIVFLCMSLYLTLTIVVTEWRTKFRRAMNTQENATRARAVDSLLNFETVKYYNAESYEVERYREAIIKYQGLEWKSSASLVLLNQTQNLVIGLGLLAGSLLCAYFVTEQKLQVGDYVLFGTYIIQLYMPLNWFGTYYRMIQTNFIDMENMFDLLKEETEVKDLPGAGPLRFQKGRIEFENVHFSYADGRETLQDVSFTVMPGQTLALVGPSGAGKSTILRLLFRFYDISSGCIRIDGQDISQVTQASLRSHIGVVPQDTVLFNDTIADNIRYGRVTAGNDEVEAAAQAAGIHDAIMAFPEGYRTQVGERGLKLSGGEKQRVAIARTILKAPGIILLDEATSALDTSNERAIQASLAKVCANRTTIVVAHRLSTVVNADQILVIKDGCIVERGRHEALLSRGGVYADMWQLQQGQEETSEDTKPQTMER
Experiment [16] can be described thus: AML differentiation inducers, ER-HoxA9 marrow cells – cell-based, GFP/MAC1 double positive, flow cytometry, validation set, primary screen (AID 588685;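 active = differentiation response of at least 50%, scaled between solvent and reference control, from cells with both markers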;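 note: compound exposure lasts four days before antibody staining and flow analysis; 0% = DMSO wells and 100% = 5 µM fulvestrant positive control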). To be noted: stronger effect = higher value, normalized: vehicle 0, fulvestrant 100.

Inconclusive results are not listed. The source made the active and inactive calls.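 Rule for the calls, unless noted: active = response below a set limit, under 55% cells CD8-positive and vesicle-bound, and CD8 cells' 90th-percentile brightness under 279; inactive = the rest.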

Sequence of Beta-2 adrenergic receptor (Homo sapiens) (P07550 whole entry, looked up): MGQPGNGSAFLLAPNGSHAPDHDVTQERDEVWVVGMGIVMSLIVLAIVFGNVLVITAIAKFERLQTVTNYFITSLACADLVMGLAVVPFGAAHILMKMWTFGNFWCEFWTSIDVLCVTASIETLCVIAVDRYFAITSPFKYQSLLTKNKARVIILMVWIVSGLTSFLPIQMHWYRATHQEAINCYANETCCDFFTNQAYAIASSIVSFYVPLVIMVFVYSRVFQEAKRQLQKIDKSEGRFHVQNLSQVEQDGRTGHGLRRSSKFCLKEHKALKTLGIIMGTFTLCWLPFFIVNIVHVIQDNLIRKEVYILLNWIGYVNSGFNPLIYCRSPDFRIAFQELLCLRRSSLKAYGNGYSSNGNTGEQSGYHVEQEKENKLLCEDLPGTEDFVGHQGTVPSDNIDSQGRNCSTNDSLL
Sequence of Integrin beta-1 (Homo sapiens) + Integrin alpha-4 (Homo sapiens) (P05556 whole entry, looked up): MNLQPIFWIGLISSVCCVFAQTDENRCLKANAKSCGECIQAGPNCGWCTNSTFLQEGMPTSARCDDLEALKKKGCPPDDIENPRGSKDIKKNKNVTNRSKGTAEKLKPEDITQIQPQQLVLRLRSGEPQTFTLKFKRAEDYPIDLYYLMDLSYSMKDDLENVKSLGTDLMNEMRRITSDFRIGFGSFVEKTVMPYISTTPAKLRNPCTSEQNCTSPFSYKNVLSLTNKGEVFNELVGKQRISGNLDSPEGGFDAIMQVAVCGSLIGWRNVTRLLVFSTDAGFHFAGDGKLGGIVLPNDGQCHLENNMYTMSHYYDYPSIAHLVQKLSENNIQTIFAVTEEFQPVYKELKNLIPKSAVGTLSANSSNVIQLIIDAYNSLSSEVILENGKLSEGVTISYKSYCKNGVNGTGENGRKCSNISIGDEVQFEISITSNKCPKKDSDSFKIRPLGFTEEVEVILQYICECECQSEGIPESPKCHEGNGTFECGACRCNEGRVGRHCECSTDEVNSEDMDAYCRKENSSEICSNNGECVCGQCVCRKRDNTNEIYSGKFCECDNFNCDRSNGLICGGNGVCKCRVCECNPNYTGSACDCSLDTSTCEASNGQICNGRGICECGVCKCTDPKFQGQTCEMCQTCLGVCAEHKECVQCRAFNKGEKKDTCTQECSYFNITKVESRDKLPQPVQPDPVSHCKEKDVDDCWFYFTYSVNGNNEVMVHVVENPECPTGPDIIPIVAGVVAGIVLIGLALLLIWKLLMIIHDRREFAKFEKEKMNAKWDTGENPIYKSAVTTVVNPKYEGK
Sequence of Integrin beta-1 (Homo sapiens) + Integrin alpha-4 (Homo sapiens) (P13612 whole entry, looked up): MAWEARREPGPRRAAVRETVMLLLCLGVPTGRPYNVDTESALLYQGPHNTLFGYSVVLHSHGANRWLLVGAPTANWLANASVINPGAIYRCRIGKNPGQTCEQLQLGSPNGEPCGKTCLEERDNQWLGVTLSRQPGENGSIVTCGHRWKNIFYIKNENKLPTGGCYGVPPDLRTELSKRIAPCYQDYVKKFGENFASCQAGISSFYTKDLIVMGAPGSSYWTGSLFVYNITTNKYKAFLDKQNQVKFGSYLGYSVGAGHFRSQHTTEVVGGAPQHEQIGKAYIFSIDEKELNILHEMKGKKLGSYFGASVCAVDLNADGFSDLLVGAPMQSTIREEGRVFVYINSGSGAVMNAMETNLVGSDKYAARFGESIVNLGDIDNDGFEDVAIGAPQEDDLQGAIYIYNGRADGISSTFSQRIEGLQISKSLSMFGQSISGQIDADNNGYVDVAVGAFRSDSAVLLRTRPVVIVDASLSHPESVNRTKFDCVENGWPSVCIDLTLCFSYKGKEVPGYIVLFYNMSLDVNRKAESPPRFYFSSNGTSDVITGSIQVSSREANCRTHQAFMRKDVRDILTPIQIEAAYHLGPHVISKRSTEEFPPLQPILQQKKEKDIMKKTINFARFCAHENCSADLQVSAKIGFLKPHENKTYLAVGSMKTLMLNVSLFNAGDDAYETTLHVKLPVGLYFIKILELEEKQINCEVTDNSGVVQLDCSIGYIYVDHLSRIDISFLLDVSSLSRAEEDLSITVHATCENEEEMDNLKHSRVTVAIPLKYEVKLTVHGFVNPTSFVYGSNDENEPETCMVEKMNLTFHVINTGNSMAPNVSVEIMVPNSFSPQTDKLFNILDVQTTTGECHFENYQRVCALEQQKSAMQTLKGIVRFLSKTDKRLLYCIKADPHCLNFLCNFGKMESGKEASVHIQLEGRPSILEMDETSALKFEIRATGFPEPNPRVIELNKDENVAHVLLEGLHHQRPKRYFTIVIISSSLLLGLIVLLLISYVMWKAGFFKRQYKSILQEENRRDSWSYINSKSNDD

As to `COc1cccc2cc(-c3ccccc3)c(=O)oc12`, the percent of DMSO control GFP in experiment [1] is 105% (inactive). Further, the GFP response vs DMSO in experiment [2] is 106% (inactive); in [4] it was 140% (inactive). Further, the percent response of DMSO control in experiment [3] is 101% (inactive). For the same compound, in [5], the GFP response, % of DMSO was 106% (inactive). This compound also showed a double positive events in [6] of 61.4%. Also, the vesicle binding response in [6] is 134% (inactive). The figures for the inhibition in [7], in experiment [11] and in [15] were -1.97% (inactive), 10.1% (inactive) and 2% (inactive), respectively. For the same compound, the superoxide response (% of plate) in experiment [8] was 88.6% (inactive). Also, in experiment [9], the aptamer binding inhibition is 3% (inactive). The response is -27.6% (inactive) in experiment [10] and 34.3% (active) in experiment [12]. In experiment [13], the binding (% of control) is 102% (inactive). The efflux inhibition (fraction of control) in experiment [14] is 0.29 (inactive). In experiment [16], the differentiation response is -1.05% (inactive).
Turning to `NC(N)=NC(N)=NCCc1ccccc1`, the percent of DMSO control GFP in [1] was 101% (inactive). In addition, the GFP response vs DMSO in experiment [2] was 112% (inactive); in experiment [4] it was 94% (inactive). Moreover, the percent response of DMSO control in [3] is 100% (inactive). Further, in [5], the GFP response, % of DMSO is 100% (inactive). The compound further gave a double positive events in experiment [6] of 59.4%. In experiment [6], the vesicle binding response is 210% (inactive). Besides, the values for the inhibition in experiment [7], in experiment [11] and in experiment [15] were 3.7% (inactive), 7.19% (inactive) and -4% (inactive), respectively. In addition, in experiment [8], the superoxide response (% of plate) was 105% (inactive). Besides, the aptamer binding inhibition in experiment [9] was 0% (inactive). Also, the response in [10] was -4.33% (inactive); in [12] it was -3.91% (inactive). Besides, the binding (% of control) in [13] was 88.8% (inactive). Further, the efflux inhibition (fraction of control) in [14] is 0.24 (inactive). For the same compound, the differentiation response in experiment [16] was -8.55% (inactive).
In the case of `Cc1ccc2c(c1)C1(C(=O)N2)N2CCCC2C(C(=O)c2ccc3ccccc3c2)C12C(=O)Nc1ccccc12` (stereo not drawn), the percent of DMSO control GFP in [1] is 107% (inactive). In addition, the results for the GFP response vs DMSO in experiment [2] and in [4] were 93% (inactive) and 89.4% (inactive), respectively. In addition, the percent response of DMSO control in experiment [3] is 115% (inactive). Besides, the GFP response, % of DMSO in experiment [5] is 101% (inactive). In experiment [6], this compound registered a double positive events of 60.9%. In experiment [6], the vesicle binding response is 224% (inactive). Also, the inhibition (as a rule, the drop in the measured response relative to a control, in per cent) in experiment [7] was -8.75% (inactive); in experiment [11] it was -0.28% (inactive); in [15], -11% (inactive). Also, the superoxide response (% of plate) in experiment [8] was 94.8% (inactive). In experiment [9], the aptamer binding inhibition was 1% (inactive). Also, the response in experiment [10] was 3.54% (inactive); in experiment [12], 2.26% (inactive). Also, in experiment [13], the binding (% of control) is 97.2% (inactive). For the same compound, the efflux inhibition (fraction of control) in experiment [14] is 0.24 (inactive). The differentiation response in [16] is -0.73% (inactive).
`CC1(C)C(C=C(Cl)Cl)C1C(=O)N1CCN(Cc2ccccc2)CC1` (stereo not drawn): in experiment [1], the percent of DMSO control GFP was 103% (inactive). For the same compound, the values for the GFP response vs DMSO in experiment [2] and in experiment [4] were 99.3% (inactive) and 89.4% (inactive), respectively. For the same compound, the percent response of DMSO control in experiment [3] is 104% (inactive). Also, in experiment [5], the GFP response, % of DMSO is 103% (inactive). In experiment [6], this compound yielded a double positive events of 66.3%. Moreover, the vesicle binding response in [6] is 329% (inactive). In addition, the inhibition was -6.68% (inactive) in experiment [7], 5.16% (inactive) in [11] and 13% (inactive) in experiment [15]. Moreover, the superoxide response (% of plate) in experiment [8] was 102% (inactive). Moreover, the aptamer binding inhibition in experiment [9] was 3% (inactive). Also, the figures for the response in experiment [10] and in experiment [12] were -1.88% (inactive) and -5.4% (inactive), respectively. Moreover, the binding (% of control) in experiment [13] was 93.5% (inactive). Besides, the efflux inhibition (fraction of control) in experiment [14] was -0.01 (inactive). Moreover, the differentiation response in experiment [16] was -9.53% (inactive).
